VACV Venus inh: inhibitors of vaccinia virus (Venus reporter); Vaccinia virus Venus reporter expression, fluorescence; Potency, µM (series often up to 36.5 µM), for the others: at the top dose activity change, negative = inhibition, most hits filed as inhibitors; 330,000 compounds, 0.46% hits; AID 720580; calls by dose curve; tested in A549 cells; further: potency means the concentration at half of the fitted maximal effect; nearly all actives have a fitted effect of over 30% in size
Marburg entry inh: blocks Marburg virus binding to or entry into cells; Marburg virus pseudotyped entry inhibition, cell reporter; Potency, µM (top dose mostly 37.8 µM), without a hit: at the top dose activity change, negative = inhibition, hits mostly inhibitors; 300,000 compounds, 1.8% hits; AID 540276; calls by dose curve; tested in HEK293 cells; further: potency means the concentration at half of the fitted maximal effect
Lassa entry inh: inhibitors of Lassa virus binding or cell entry. 300,000 compounds, 1.2% hits. Potency, µM (doses to about 37.9 µM), for inactives: top-dose activity change, negative = inhibition, hits mostly inhibitors. AID 540256. Lassa virus pseudotype entry inhibition, cell reporter; calls by dose curve; tested in HEK293 cells; further: potency means the concentration at half of the fitted maximal effect; nearly all actives have a fitted effect of over 50% in size
Vaccinia mCherry: vaccinia inhibition (mCherry reporter) | Vaccinia virus mCherry reporter infection, fluorescence | Potency, µM (series often up to 36.5 µM), inactives show at the highest dose activity change, negative = inhibition, most hits filed as inhibitors | 310,000 compounds, 0.63% hits | AID 720579; calls by dose curve; tested in A549 cells; further: potency means the concentration at half of the fitted maximal effect; nearly all actives have a fitted effect of over 35% in size
HCMV antiviral: human cytomegalovirus inhibition; 410,000 compounds, 4.5% hits; activity change, negative = inhibition, % at 57.5 µM; HFF cells, HCMV-luciferase reporter, 72 h; stronger effect = lower value; AID 1259415; in the data active means activity change below about -60%; inconclusive means no clear call, values can overlap the other calls; inactive means above about -39%
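Screen run at 2 compound doses on HFFs infected with reporter HCMV, MOI 1 PFU/cell. Luciferase activity from cell lysates at 72 h post infection gave inhibition relative to buffer-only and Salinomycin wells.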
FMDV antiviral: foot and mouth disease virus antiviral activity. FMDV antiviral cell-based qHTS. Potency, µM (doses to about 57.9 µM), for the others: at the top dose activity change, negative = inhibition, actives largely listed as inhibitors. 410,000 compounds, 1.2% hits; calls by dose curve; tested in HEK293T cells; further: read-out not given here; potency means the concentration at half of the fitted maximal effect; nearly all actives have a fitted effect of over 45% in size
* = called active by the depositor; i = inactive; ? = inconclusive; . = no result given; ! = repeats disagree; [ ] = remark or other dose. An excerpt weighted towards active compounds, which were near 6.5% of everything screened. On the % scale 0 is the no-effect control and ±100 the full control effect.

SMILES	VACV Venus inh	Marburg entry inh	Lassa entry inh	Vaccinia mCherry	HCMV antiviral	FMDV antiviral
COc1ccc(NC(=O)CSc2nc3nc(C)cc(C)n3n2)cc1	-13%	-4%[46.1 µM]	?	8%	-11	27%
O=C(/C=C/c1ccc(OC(F)F)cc1)Nc1cccc(S(=O)(=O)N2CCOCC2)c1	?	?	?	-18%	-75*	?
O=C(Nc1ccc(-c2csc(Nc3ccc(Cl)cc3)n2)cc1)c1cccc(C(F)(F)F)c1	?	0%	.	?	?	20µM*
O=C(CN1C(=O)c2ccccc2S1(=O)=O)c1ccc(F)c(F)c1	0%	10µM*	?	i	?	?
CCN1C(=O)[C@@H]2[C@H]3[C@H](O)[C@H](O)CC(=NO[C@@H](C)c4cc(-c5c(C)cc(C)cc5C)no4)[C@@H]3CC[C@H]2C1=O	.	-13%[14.2 µM]	.	.	.	.
CCc1cc(=O)oc2c(CNCc3ccc(OC)cc3OC)c(O)c(Cl)cc12	-4%	-3%	?	-12%	160	-7%
COc1ccc2c3c(n(C)c2c1)[C@H](CO)N(C(=O)c1ccccn1)CC31CCN(C(=O)Cc2ccccc2)CC1	.	.	.	.	6	.
Cc1ccc(-c2csc3ncnc(SCC(=O)Nc4nnc(C)s4)c23)cc1	.	?	3%	.	12	-1%
CS(=O)(=O)N(CC(=O)N1CCN(c2cccc(Cl)c2)CC1)C1CCCCC1	-24%	4%	-1%	?	-7	?
Cc1csc2ncnc(N3CCN(S(=O)(=O)c4cccc(C(F)(F)F)c4)CC3)c12	-13%	?	?	-3%	-92*	?
CC(=O)c1c(C)[nH]c(C(=O)Nc2nc(-c3ccc(-c4ccccc4)cc3)cs2)c1C	-18%	?	?	i	-39	11µM*
Cc1nn(-c2ccccc2)c(Cl)c1CN(C(=O)CCl)c1cccc2ccccc12	?	?	?	-26%	-99*	28µM*
CCOC(=O)c1cccn1C1C(=O)N(Cc2ccc(C(F)(F)F)cc2)c2ccc(OC)cc21 (stereo not drawn)	.	.	.	.	-9	.
COc1cccc(C(C)NC(=O)c2c(F)cccc2Cl)c1 (stereo not drawn)	-2%	2%	7%	i	21	1%
CS(=O)(=O)N(CC(O)Cn1c2ccccc2c2ccccc21)c1ccccc1 (stereo not drawn)	?	?	-13%	.	9	?
Cc1cc(CNC(=O)c2cnn(-c3ncc4c(n3)-c3ccccc3CCC4)c2C2CC2)on1	-8%	.	.	i	.	21%
CCCCC(=O)NC(c1ccc(OC)c(OC)c1)c1c(O)ccc2ccccc12 (stereo not drawn)	?	-20%	?	?	19	5%
CCCC(c1nnnn1Cc1ccc(OC)cc1)N1CCN(c2ccccc2OC)CC1 (stereo not drawn)	-29%	?	?	.	-4	35µM*
O=C(Nc1ccc(F)cc1)N(Cc1cccs1)Cc1cc2cc3c(cc2[nH]c1=O)OCO3	?	?	?	?	-61*	18µM*
COc1ccc(N2CCN(C(=O)C3CCCN(S(=O)(=O)c4ccc5c(c4)CCCN5C(C)=O)C3)CC2)cc1 (stereo not drawn)	?	.	?	?	-71*	?
COc1ccccc1-c1cc(C(F)(F)F)nc(S(C)(=O)=O)n1	.	?	?	.	-104*	32µM*
Cc1ccc2cccc(NS(=O)(=O)c3ccccc3)c2n1	-16%	1.4µM*	?	-5%	-80*	?
COc1ccc(C2=NCC(CSc3nnc(-c4ccc5c(c4)OCO5)o3)S2)cc1 (stereo not drawn)	.	?	9%	.	0	?
Cc1c(O)nc(SCC(=O)Nc2cccc(C(F)(F)F)c2)n(-c2ccccc2)c1=O	-11%	-14%	11%	i	-104*	-21%
FC(F)(F)c1ccc(Cl)c(Nc2nnc(-c3ccncc3)s2)c1	3%	.	.	4%	-12	-21%
SMILES	VACV Venus inh	Marburg entry inh	Lassa entry inh	Vaccinia mCherry	HCMV antiviral	FMDV antiviral
O=C(/C=C/c1cccs1)Nc1ccc(Br)cn1	-29%	?	?	-21%	-66*	41%
CC(C)COc1ccc(C(=O)N2CCCCC2CCN2CCCCC2)cc1 (stereo not drawn)	-20%	-5%[46.1 µM]	?	-28%	-18	-6%
O=S(=O)(c1ccc(Br)s1)N1CCN(c2ccnc3cc(Cl)ccc23)CC1	-13%	?	-20%	-8%	-72*	?
Cc1occc1C(=O)Nc1cccc(-c2nc(CNC(=O)c3cccc(C#CC(C)(C)O)c3)c(C)o2)c1	?	.	.	?	.	20µM*
O=C(COc1cccc2ccccc12)N/N=C/C=C/c1ccccc1	.	-6%	-2%	.	-62*	-15%
CC(C)(C)OC(=O)N1CCC(c2c(C(=O)NCCN3CCC(Cc4ccccc4)CC3)cnn2-c2ccc(F)cc2)CC1	?	.	?	?	-106*	-12%
Cc1noc(C)c1C(=O)NCc1ccccc1F	-13%	-8%	0%	i	-69*	10%
COc1ccc(/C=C(/C(=O)c2cccs2)N2C=CC=CC2=C(C#N)C#N)cc1	.	-1%	.	.	-60*	-18%
CCc1nc2ccccc2c(C(=O)OCC(=O)Nc2cccc(S(=O)(=O)N3CCOCC3)c2)c1C	.	4.6µM*	?	.	-32	20µM*
COc1ccc(C(=O)NCC(c2cccnc2)N2CCN(c3ccccc3OC)CC2)cc1OC (stereo not drawn)	-12%	-3%	.	-4%	14	?
COc1ccccc1CN1CC(C(=O)NCc2nccn2C)CCC1=O (stereo not drawn)	.	.	.	.	-37	-2%
CC(C)(C)n1cccc1/C=C1\C(=O)NC(=O)N(c2ccccc2)C1=O	-9%	0%	4%	-10%	8	10%
Cc1ccc(N(C)S(=O)(=O)c2cccc(C(=O)Nc3ccc(C)cn3)c2)cc1	-23%	?	?	-26%	-23	40µM*
Cc1ccc(NC(=O)Cn2ccsc2=N)cc1S(=O)(=O)N(C)C	-6%	-24%[46.1 µM]	-4%[46.1 µM]	i	-37	16%
O=[N+]([O-])c1cnc(Sc2ccncn2)s1	.	.	.	.	-99*	40µM*
O=C(Nc1ccc(OCC(=O)N2CCC(Cc3ccccc3)CC2)cc1)c1ccco1	.	-2%	-19%	.	-83*	-16%
CCCC1CC(C)(c2csc(Nc3ccc(OCC)cc3)n2)OC1=O (stereo not drawn)	.	.	.	.	-89*	-21%
CC(=O)C1=C(C)N(Cc2ccccc2)C(=O)NC1c1ccc(Br)cc1 (stereo not drawn)	.	-4%[14.2 µM]	16%[14.3 µM]	.	.	.
Cc1c(Cl)cccc1N=Cc1ccc([N+](=O)[O-])s1	.	?	?	.	-108*	0%
CCc1ccc(OC)c(S(=O)(=O)Nc2ccc(Cc3ccncc3)cc2)c1	-18%	?	13µM*	?	-75*	19%
COC(=O)[C@@H]1CCCN1C(=O)c1cc(NC(=O)c2ccccc2)cc2ncn(C3CCCC3)c12	0%	.	.	-3%	.	-4%
COCCNC(=O)/C(C#N)=C/c1c(F)cccc1Cl	-11%	-8%[46.1 µM]	20%	-3%	-75*	-27%
O=C(c1ccco1)N1CCN(C(c2ccccn2)c2nnnn2C2CCCC2)CC1 (stereo not drawn)	-8%	2%	21%	i	-7	.

From PubChem
